# Results reported in PubChem BioAssay (NCI).
# Values joined by “and” are separate entries in the source; they are usually repeats but may differ in a detail not shown here. Equal values may be shown once. Compounds without any hit were thinned out: in the full panel of roughly 83,000, 20% have a hit.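 Each cell line was grown in a 96-well plate and treated with one concentration of compound for 48 hours. Values below 10 were considered active.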 Active and inactive are the calls of the source. Where a SMILES comes first, the peptide text is derived from it.
# Assays:
# Assay in all cases: NCI-60 one-dose screen, 48 h (100 = growth as untreated, 0 = no growth, -100 = all killed)
# [1] = tested on: HCT-15 colon; details: 10 µM unless noted
# [2] = tested on: HT29 colon; details: 10 µM unless noted
# [3] = tested on: SNB-75 CNS; details: 10 µM unless noted
# [4] = tested on: SNB-19 CNS; details: 10 µM unless noted
# [5] = tested on: U251 CNS; details: 10 µM unless noted
# [6] = tested on: PC-3 prostate; details: 10 µM unless noted
# [7] = tested on: SK-MEL-5 melanoma; details: 10 µM unless noted
# [8] = tested on: UACC-62 melanoma
# [9] = tested on: LOX IMVI melanoma; details: 10 µM unless noted
# [10] = tested on: SK-MEL-28 melanoma; details: 10 µM unless noted
# [11] = tested on: SK-MEL-2 melanoma; details: 10 µM unless noted
# [12] = tested on: SN12C renal; details: 10 µM unless noted
# [13] = tested on: UO-31 renal; details: 10 µM unless noted
# [14] = tested on: TK-10 renal
# [15] = tested on: ACHN renal; details: 10 µM unless noted
# [16] = tested on: CAKI-1 renal; details: 10 µM unless noted
# [17] = tested on: A498 renal; details: 10 µM unless noted
# [18] = tested on: CCRF-CEM leukemia; details: 10 µM
# [19] = tested on: EKVX NSCLC; details: 10 µM
# [20] = tested on: MOLT-4 leukemia; details: 10 µM unless noted
smiles,measurement,setting,value
Brc1ccc(SSc2ccc(Br)cc2)cc1,growth,[1],77.3% (inactive)
same,growth,[2],97.2% (inactive)
same,growth,[3],77.2% (inactive)
same,growth,[4],87.9% (inactive)
same,growth,[5],65.8% (inactive)
same,growth,[6],39.7% (inactive)
same,growth,[7],54.7% (inactive)
same,growth,[8]; 10 µM unless noted,96.9% (inactive)
same,growth,[9],3.5% (active)
same,growth,[10],97.6% (inactive)
same,growth,[11],101% (inactive)
same,growth,[12],63.8% (inactive)
same,growth,[13],49.6% (inactive)
same,growth,[14]; 10 µM unless noted,97.1% (inactive)
same,growth,[15],109% (inactive)
same,growth,[16],106% (inactive)
same,growth,[17],71.2% (inactive)
same,growth,[18],8.01% (active)
CC1CCC(C(C)C)C(NNC(N)=O)C1 (stereo unspecified),growth,[1],112% (inactive)
same,growth,[2],102% (inactive)
same,growth,[3],102% (inactive)
same,growth,[4],98.4% (inactive)
same,growth,[5],92.4% (inactive)
same,growth,[6],86.2% (inactive)
same,growth,[7],102% (inactive)
same,growth,[9],100% (inactive)
same,growth,[10],120% (inactive)
same,growth,[11],107% (inactive)
same,growth,[19],101% (inactive)
same,growth,[12],101% (inactive)
same,growth,[13],86.6% (inactive)
same,growth,[14]; 10 µM unless noted,105% (inactive)
same,growth,[15],110% (inactive)
same,growth,[16],98.9% (inactive)
same,growth,[17],102% (inactive)
same,growth,[18],106% (inactive)
Nc1ccc2c(O)cc(S(=O)(=O)O)cc2c1,growth,[1],104% (inactive) and 105% (inactive)
same,growth,[2],102% (inactive) and 106% (inactive)
same,growth,[3],99.7% (inactive)
same,growth,[4],91.6% (inactive) and 104% (inactive)
same,growth,[6],85.5% (inactive)
same,growth,[7],96.6% (inactive) and 104% (inactive)
same,growth,[8]; 10 µM unless noted,93.7% (inactive) and 103% (inactive)
same,growth,[9],92.8% (inactive)
same,growth,[10],101% (inactive) and 114% (inactive)
same,growth,[11],108% (inactive) and 92.1% (inactive)
same,growth,[19],102% (inactive) and 110% (inactive)
same,growth,[12],95.4% (inactive) and 86.9% (inactive)
same,growth,[13],69.5% (inactive) and 63.5% (inactive)
same,growth,[14]; 10 µM unless noted,94.4% (inactive) and 143% (inactive)
same,growth,[15],95.8% (inactive) and 92.8% (inactive)
same,growth,[16],87.1% (inactive)
same,growth,[17],102% (inactive) and 100% (inactive)
same,growth,[18],74.6% (inactive)
same,growth,[20],87.3% (inactive) and 92.5% (inactive)
CN(C)c1ccc(/C=C\C(=O)c2ccccc2)cc1,growth,[1],83.3% (inactive) and 66.5% (inactive) and 72% (inactive)
same,growth,[2],53.6% (inactive) and 58.5% (inactive) and 57.6% (inactive)
same,growth,[3],70.1% (inactive) and 100% (inactive) and 93.4% (inactive)
same,growth,[4],98.7% (inactive) and 92.3% (inactive) and 61.6% (inactive)
same,growth,[5],82.2% (inactive) and 80.6% (inactive)
same,growth,[6],88.3% (inactive) and 94.4% (inactive) and 76% (inactive)
same,growth,[7],95.2% (inactive) and 89.4% (inactive) and 89.1% (inactive)
same,growth,[8]; 10 µM unless noted,88.4% (inactive) and 91.1% (inactive) and 84.9% (inactive)
same,growth,[9],84.5% (inactive) and 75.6% (inactive) and 77.4% (inactive)
same,growth,[10],93% (inactive) and 103% (inactive) and 89.8% (inactive)
same,growth,[11],93.3% (inactive) and 91.9% (inactive) and 72.1% (inactive)
same,growth,[19],105% (inactive)
same,growth,[12],95.6% (inactive) and 98.8% (inactive) and 95% (inactive)
same,growth,[13],74.5% (inactive) and 69.4% (inactive) and 63.9% (inactive)
same,growth,[14]; 10 µM unless noted,76.6% (inactive) and 79% (inactive) and 70.5% (inactive)
same,growth,[15],99.4% (inactive) and 101% (inactive)
same,growth,[17],91.8% (inactive) and 71.8% (inactive) and 102% (inactive)
same,growth,[18],70.4% (inactive) and 65% (inactive) and 74% (inactive)
CC(C)NC(=O)N/C=C(\C#N)C(N)=O,growth,[1],101% (inactive)
same,growth,[2],107% (inactive)
same,growth,[3],83.2% (inactive)
same,growth,[4],110% (inactive)
same,growth,[5],114% (inactive)
same,growth,[6],94.9% (inactive)
same,growth,[7],101% (inactive)
same,growth,[8]; 10 µM unless noted,101% (inactive)
same,growth,[9],97.2% (inactive)
same,growth,[10],100% (inactive)
same,growth,[11],101% (inactive)
same,growth,[19],97.2% (inactive)
same,growth,[12],99.1% (inactive)
same,growth,[13],87.8% (inactive)
same,growth,[14]; 10 µM unless noted,99.7% (inactive)
same,growth,[15],94.8% (inactive)
same,growth,[16],81.5% (inactive)
same,growth,[17],112% (inactive)
same,growth,[18],114% (inactive)
O=C(Cc1ccccc1)c1ccc(O)c(Cl)c1,growth,[1],13.9% (inactive)
same,growth,[2],30.2% (inactive)
same,growth,[3],72.7% (inactive)
same,growth,[4],74.8% (inactive)
same,growth,[5],73% (inactive)
same,growth,[6],53.2% (inactive)
same,growth,[7],27.5% (inactive)
same,growth,[8]; 10 µM unless noted,26.8% (inactive)
same,growth,[9],15.2% (inactive)
same,growth,[10],49.4% (inactive)
same,growth,[11],64.9% (inactive)
same,growth,[19],66.1% (inactive)
same,growth,[12],31.1% (inactive)
same,growth,[13],36.5% (inactive)
same,growth,[14]; 10 µM unless noted,47.4% (inactive)
same,growth,[15],37.6% (inactive)
same,growth,[16],42.1% (inactive)
same,growth,[17],105% (inactive)
same,growth,[18],-27.2% (active)
CCCCOc1ccc(Nc2cc(Cl)ccc2C(=O)O)cn1,growth,[1],104% (inactive) and 89.1% (inactive)
same,growth,[2],115% (inactive)
same,growth,[3],98.7% (inactive) and 115% (inactive)
same,growth,[4],96.6% (inactive) and 106% (inactive)
same,growth,[6],93.6% (inactive)
same,growth,[7],99.4% (inactive) and 102% (inactive)
same,growth,[8]; 10 µM unless noted,97.9% (inactive) and 98.1% (inactive)
same,growth,[9],107% (inactive) and 90.5% (inactive)
same,growth,[10],122% (inactive) and 113% (inactive)
same,growth,[11],79.3% (inactive) and 112% (inactive)
same,growth,[19],101% (inactive) and 98.6% (inactive)
same,growth,[12],94.2% (inactive) and 104% (inactive)
same,growth,[13],6.77% (active) and 86.2% (inactive)
same,growth,[14]; 10 µM unless noted,112% (inactive) and 121% (inactive)
same,growth,[15],106% (inactive) and 89.9% (inactive)
same,growth,[16],97.7% (inactive) and 94.4% (inactive)
same,growth,[17],102% (inactive)
same,growth,[18],82.3% (inactive) and 95% (inactive)
same,growth,[20],94.6% (inactive) and 108% (inactive)
O=C(/C=C/c1ccccc1)c1ccccc1,growth,[1],86.3% (inactive)
same,growth,[2],68.9% (inactive)
same,growth,[3],101% (inactive)
same,growth,[4],79% (inactive)
same,growth,[5],75.1% (inactive)
same,growth,[6],111% (inactive)
same,growth,[7],84.4% (inactive)
same,growth,[8]; 10 µM unless noted,102% (inactive)
same,growth,[9],89.7% (inactive)
same,growth,[10],115% (inactive)
same,growth,[11],101% (inactive)
same,growth,[19],93.4% (inactive)
same,growth,[12],100% (inactive)
same,growth,[13],79.3% (inactive)
same,growth,[14]; 10 µM unless noted,114% (inactive)
same,growth,[15],107% (inactive)
same,growth,[17],94.2% (inactive)
NC(Cc1ccccc1)C(=O)NC(Cc1ccccc1)C(=O)O (stereo not drawn) (H-Phe-Phe-OH; configuration not given here),growth,[1],106% (inactive) and 98.3% (inactive)
same,growth,[2],101% (inactive) and 104% (inactive)
same,growth,[3],88.1% (inactive) and 93.5% (inactive)
same,growth,[4],94.5% (inactive) and 100% (inactive)
same,growth,[5],99% (inactive) and 94% (inactive)
same,growth,[6],95.2% (inactive) and 90.6% (inactive)
same,growth,[7],100% (inactive) and 94.8% (inactive)
same,growth,[8]; 10 µM unless noted,104% (inactive)
same,growth,[9],95.3% (inactive) and 103% (inactive)
same,growth,[10],103% (inactive) and 105% (inactive)
same,growth,[11],99.1% (inactive) and 104% (inactive)
same,growth,[19],98% (inactive)
same,growth,[12],103% (inactive) and 101% (inactive)
same,growth,[13],88.5% (inactive) and 86.9% (inactive)
same,growth,[14]; 10 µM unless noted,105% (inactive)
same,growth,[15],103% (inactive)
same,growth,[17],93.2% (inactive) and 102% (inactive)
same,growth,[18],118% (inactive) and 98.4% (inactive)
Cc1cc(-c2cc(C)c(O)c(C)c2)cc(C)c1O,growth,[1],70.8% (inactive)
same,growth,[2],96.1% (inactive)
same,growth,[3],65% (inactive)
same,growth,[4],83.8% (inactive)
same,growth,[5],88.6% (inactive)
same,growth,[6],80.9% (inactive)
same,growth,[7],73.9% (inactive)
same,growth,[8]; 10 µM unless noted,62.8% (inactive)
same,growth,[9],76.8% (inactive)
same,growth,[10],88% (inactive)
same,growth,[11],73.5% (inactive)
same,growth,[19],68.2% (inactive)
same,growth,[12],90.5% (inactive)
same,growth,[13],77.1% (inactive)
same,growth,[14]; 10 µM unless noted,90.5% (inactive)
same,growth,[15],92.1% (inactive)
same,growth,[18],82.6% (inactive)
CCCCOC(=O)/C=C\C(=O)NC(N)=O,growth,[1],90.8% (inactive)
same,growth,[2],97% (inactive)
same,growth,[3],95.9% (inactive)
same,growth,[4],91.4% (inactive)
same,growth,[5],96.4% (inactive)
same,growth,[6],83% (inactive)
same,growth,[7],99.8% (inactive)
same,growth,[8]; 10 µM unless noted,79.1% (inactive)
same,growth,[9],79.1% (inactive)
same,growth,[10],97.6% (inactive)
same,growth,[11],111% (inactive)
same,growth,[19],95% (inactive)
same,growth,[12],87.2% (inactive)
same,growth,[13],31% (inactive)
same,growth,[14]; 10 µM unless noted,119% (inactive)
same,growth,[15],61.3% (inactive)
same,growth,[17],106% (inactive)
same,growth,[18],75.2% (inactive)
same,growth,[20],65.4% (inactive)
CC1CCC2(C(=O)O)CCC3(C)C(=CCC4C5(C)CCC(O)C(C)(C)C5CCC43C)C2C1C (stereo unspecified),growth,[1],32.4% (inactive) and 66.2% (inactive)
same,growth,[2],48.3% (inactive) and 111% (inactive)
same,growth,[3],32.2% (inactive) and 95.6% (inactive)
same,growth,[4],63.4% (inactive) and 91.6% (inactive)
same,growth,[6],65.1% (inactive) and 79.8% (inactive)
same,growth,[7],24.7% (inactive) and 96.2% (inactive)
same,growth,[8]; 10 µM,88.6% (inactive) and 81.2% (inactive)
same,growth,[8]; 100 µM,-65.9% (active) and -92.3% (active)
same,growth,[9],25.3% (inactive) and 70.1% (inactive)
same,growth,[10],35.9% (inactive) and 78.7% (inactive)
same,growth,[11],82.5% (inactive) and 86.8% (inactive)
same,growth,[19],74% (inactive) and 70.8% (inactive)
same,growth,[12],79.3% (inactive) and 99.7% (inactive)
same,growth,[13],5.91% (active) and 55.4% (inactive)
same,growth,[14]; 10 µM,90.6% (inactive) and 88.5% (inactive)
same,growth,[14]; 100 µM,-77.6% (active) and -96.8% (active)
same,growth,[15],57.7% (inactive) and 76.2% (inactive)
same,growth,[16],40.4% (inactive) and 90.8% (inactive)
same,growth,[17],103% (inactive)
same,growth,[18],-22.1% (active) and 35.8% (inactive)
